# ± gives the standard deviation of the averaged measurements. In all, about 25,000 sequences were measured (“ln(normalized median fluorescence intensity)”: median about 10, highest 2% from about 12 on). The full list was thinned out, with the highest values kept by preference.
# Test system: PfAP2-G AP2 domain (GST-tagged)
# Assay: gcPBM binding intensity (ln(normalized median fluorescence intensity)); higher = stronger DNA binding
# How it was run: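 Binding intensity is defined as the maximum Masliner-normalised natural-log median intensity across replicate spots for either probe orientation. It was measured on an Agilent 4 × 180k array of primer-extended double-stranded 36-bp intergenic genomic probes and negative controls, to which GST-tagged P. falciparum DNA-binding domains made in E. coli were applied for 1 h in 1× PBS with 1% milk, 0.2 mg/ml BSA, 0.5% salmon testes DNA and 0.03% Triton X-100. Detection was by Alexa488 anti-GST antibody and scanning at 488 nm.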
row,Sequence,gcPBM binding intensity (ln)
1,TTATATTTATATATTTGTACGTATGTATATAATTCA [XGTACX_site2993],11.4 ± 0.97
2,AAAAGAAAAAAAAGTACACACATGTATATTAAGCGT [CACACA_site5402],11.5 ± 0.83
3,TATGATATAATTATGTGTACACAATTTTTTTTTTTT [XGTACX_site1084],11.6 ± 0.8
4,TAATATAATAGAAGTGTACACACATATTTATGGGTG [CACACA_site9023],11.6 ± 0.93
5,TTTTTTTTTTTTTTTGCATGCAGGTTTTTACCCCTT [TGCATGCA_site381],9.84 ± 0.51
6,AATATTTATTTTACATGTACTTATTTTTCTTTTAAC [XGTACX_site3631],11.4 ± 0.88
7,ATGACATATAAATATACACACATACGTAAGTATATT [CACACA_site5058],9.96 ± 0.11
8,GTTTTTGAGTAGTACACACACAATAAGGATGGATTC [CACACA_site3192],11.5 ± 0.97
9,GTGTAGTAAAATCGATGTACGTACAAATCAATTATT [XGTACX_site7662],11.8 ± 0.83
10,TTAGTTATTATAATTTGTACACAAATGGTAAAGTAT [XGTACX_site2343],11.2 ± 0.71
11,TTTTTTTAATAAAAGTGTACCAAATTATATACACAT [XGTACX_site6811],11.1 ± 0.64
12,ATTATAAGAAGGGGGGGTACATAAATATAAATGTAT [XGTACX_site5624],11.9 ± 0.95
13,ATTTATATTTAATATACACACATTATTTTTTTATAT [CACACA_site574],9.955 ± 0.021
14,AAAAAAAAAAAACATACACACATACATACATATATA [CACACA_site8222],9.86 ± 0.099
15,AATTAATAAAAAAGGTGTACAGTAAATGCAATAATC [XGTACX_site7956],11.7 ± 0.99
16,AAAAAAAAAAAAAAAAGTACATATATATATTTATAT [XGTACX_site5893],11.7 ± 1
17,AAAAAAAAAATTTACTGTACACATTTGGGATACTCA [XGTACX_site5191],11.7 ± 0.76
18,AATTTACATATATATTGTACATTTATGTATATATAT [XGTACX_site4186],10.7 ± 0.52
19,TAGTTTTCTTAAAGATGTACTTATTAAAAATAAACT [XGTACX_site1001],11.3 ± 1.1
20,TAAAAAAAATACAAAAGTACACAAAATTATACGTTA [XGTACX_site4656],11.5 ± 0.96
21,TACGAATTAAAAAAGAGTACAAATAAAATATCTACA [XGTACX_site7412],11.3 ± 0.84
22,AAAAAAAAAAAAAAAAGTACATATATATATATAATT [XGTACX_site4437],11.5 ± 0.86
23,TTTTATACATAAATATGTACGTATATATAATGAATT [XGTACX_site1337],11.3 ± 0.73

row,Sequence,gcPBM binding intensity (ln)
1,AATTTTTATTTGTACACACATACATATATATTATAT [CACACA_site993],11.4 ± 0.83
2,AAACGTGCGTATATGTGTACGCATATATATATATAT [XGTACX_site5252],11.6 ± 1
3,AAGAAAAAACAAACATGTACACATAATTTAGTTTTT [XGTACX_site3121],11.4 ± 0.89
4,TATAAATATAAATATACACACATATATTTATTTATA [CACACA_site6890],9.645 ± 0.078
5,TTAATCTTTCCTACATGTACACACAGAAAAAAAAAA [XGTACX_site5213],11.5 ± 1
6,AAGTACATACATAAAACACACACATATATATATATA [CACACA_site8541],10.5 ± 0.35
7,AAGAAAAATTTAAACTGTACTTGTTTTCCAATGAAC [XGTACX_site4443],11.4 ± 1
8,TTAACTTATTTGTAAAGTACATTAATAAAAAGAAAA [XGTACX_site1588],11.1 ± 0.42
9,TTATATACATAAAAATGTACTTTTTATAAAATATAT [XGTACX_site8281],11.2 ± 1
10,ATTTTATATATGTGTTGTACGGTGAACATTTTGATA [XGTACX_site6538],10.8 ± 0.58
11,TATATATTATTTAAAACACACAAAAAAAAAAATTAT [CACACA_site89],9.895 ± 0.021
12,AAAAAAAAAAAAAAAGGTACAGTAAAAAATTCCTCT [XGTACX_site5947],11.7 ± 0.98
13,TTTATATATTTTAGGTGTACATAAATTTTTATATAT [XGTACX_site5597],11.7 ± 1.1
14,TATATAAATATATATGTACACACATATACATGTTGA [CACACA_site9022],11.3 ± 0.92
15,TATTCATATTCCAAGTGTACACATAAATCCCTAATA [XGTACX_site4131],11.5 ± 0.9
16,ATGTTGTGTATATATACACACATACATATATATATA [CACACA_site8461],10.4 ± 0.43
17,TATAATTTATAAGTAGTGCATTTCTTTTCATTTTTA,10.03 ± 0.057
18,GTAAAAAAAAAAAAAAGTACATTATACATATATTTA [XGTACX_site5447],11.3 ± 0.81
19,TTATATTTTTACAAGAGTACATATATATATATATAT [XGTACX_site5383],11.4 ± 1.1
20,AAAATTCATCCAACAAGTACATAAATATAATATTAT [XGTACX_site4596],11.3 ± 0.79
21,AGGAAAAAAAAAATGACACACATATTTGAATTAAAA [CACACA_site1352],9.965 ± 0.007
22,ACGGATTAAAAAATGTGTACGCACAAAAAAAAAAAT [XGTACX_site8259],11.7 ± 0.97

# — the supplement of paper PMC11417369
